# Experimental data from PubChem BioAssay.
# Activity calls are given as the source filed them. Unless noted, how the calls were made is not given here.
# Key:
# [1] = anti-His antibody binders, primary screen, artefact control for SMM control protein annotation, biochemical, small-molecule microarray, 635 nm fluorescence (AID 1128); settings: anti-His Alexa647 antibody binding, higher = more signal;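 further: score merges feature fluorescence with signal-to-noise for each printed compound spot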
# [2] = test system: Human papillomavirus type 1a E7 protein (residues 1-88); experiment: HPV1a E7 small-molecule binders, primary screen, biochemical, small-molecule microarray, residues 1-88, 635 nm (AID 1129); settings: small-molecule microarray binding, fluorescence 635 nm; higher = more signal
# [3] = target: Focal adhesion kinase 1 (Homo sapiens) (UniProt Q05397); experiment: small-molecule microarray binders of FAK, primary screen, biochemical, 635/667 nm fluorescence, BSA, DTT (AID 1130); settings: PTK2 binding, 635 nm fluorescence, higher = more signal;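 further: composite of spot emission at 667 nm and signal to noise over triplicate slides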
# [4] = test system: Fibrinogen (Alexa647-labelled); experiment: fibrinogen binders on compound microarrays, profiling panel, artefact control for SMM control-protein annotation, biochemical, small-molecule microarray, 635/667 nm fluorescence (AID 1131); settings: fibrinogen-A647 binding fluorescence, higher = more signal;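 further: z-score merges 667 nm fluorescence with per-spot signal-to-noise over triplicate slides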
# [5] = target: Follistatin (Homo sapiens) (UniProt P19883); experiment: follistatin binders on small-molecule microarrays, primary screen, biochemical, small-molecule microarray, 635/667 nm fluorescence (AID 1132); settings: FST binding, 635 nm fluorescence, higher = more signal
# [6] = target: Fibroblast growth factor 2 (Homo sapiens) (UniProt P09038); experiment: FGF2 binders on small-molecule microarrays, primary screen, biochemical, small-molecule microarray, 635/667 nm fluorescence (AID 1133); settings: small-molecule microarray binding, FGF2, fluorescence 635/667; higher = more signal
# [7] = mitochondrial membrane potential change in A549 cells, profiling panel, cell-based, JC-1 fluorescence, basal, 24 h, 100 nL (AID 1138); settings: higher = more signal;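 further: A549 lung adenocarcinoma cells under basal conditions with no added stimulus; test concentration not given here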
# Lefty1 = Lefty1 binders on small-molecule microarrays, primary screen, biochemical, small-molecule microarray, 635/667 nm fluorescence (AID 1139); settings: small-molecule microarray binding, fluorescence 635/667; higher = more signal
# [8] = test system: wheat germ agglutinin (Triticum aestivum), Alexa647-labelled; experiment: wheat germ agglutinin binders on compound microarrays, profiling panel, artefact control for SMM control-protein annotation, biochemical, small-molecule microarray, 635/667 nm fluorescence (AID 1140); settings: WGA-A647 binding, 635 nm fluorescence, higher = more signal;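 further: score merges 667 nm feature emission with signal to noise over triplicate slides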
# [9] = target: Luciferin 4-monooxygenase (Photinus pyralis) (UniProt P08659); experiment: firefly luciferase enzyme inhibitors, primary screen, biochemical, luminescence, purified enzyme, 2006 set (AID 1141); settings: SteadyGlo luminescence, 30 min, higher = more signal, called active from +8 up or from −8 down;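 further: cell-free assay with purified firefly luciferase at 100 ng per well in PBS; test concentration not given here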
# [10] = test system: Wnt5a (protein binding on small-molecule microarray); experiment: Wnt5a binders on small-molecule microarray, primary screen, biophysical, 635/667 nm fluorescence (AID 1142); settings: 635 nm fluorescence, higher = more signal;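 further: fluorescence read at 667 nm with signal to noise per printed feature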
# [11] = cell viability in Huh7 cells, primary screen, cytotoxicity control for HCV replication inhibitor project, CellTiter-Glo luminescence, basal, 48 h (AID 1143); settings: Huh7 HCV replicon, higher = more signal, called active from +8 up or from −8 down;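 further: Huh7 hepatoma cells carrying a hepatitis C replication reporter with no stimulus; test concentration not given here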
# [12] = P. aeruginosa biofilm formation inhibitors, primary screen, PAO1 strain, BacTiter-Glo luminescence, LB-PBS (AID 1144); settings: 12 h, higher = more signal
# [13] = CREB reporter modulators without forskolin, primary screen, cell-based, PC12, CRE-LacZ reporter, unstimulated (AID 1145); settings: no forskolin, luminescence, 4.5 h, higher = more signal, called active from +8 up or from −8 down
# [14] = CREB reporter modulators under forskolin, primary screen, cell-based, PC12, CRE-LacZ reporter, forskolin-stimulated (AID 1146); settings: luminescence, 4.5 h, higher = more signal, called active from +8 up or from −8 down;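 further: PC12 cells with 6xCRE LacZ reporter stimulated by forskolin 10 µM; beta-galactosidase reporter signal reflecting CREB driven transcription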
# [15] = target: Streptavidin (Streptomyces avidinii) (UniProt P22629); experiment: streptavidin binders on small-molecule microarray, primary screen, artefact control for SMM compound annotation, biophysical, 635/667 nm fluorescence (AID 1147); settings: streptavidin binding, higher = more signal;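 further: signal reflects streptavidin binding to arrayed compounds as a control protein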
# [16] = small-molecule binders of probe aInhba, primary screen, biochemical, small-molecule microarray, 635/667 nm fluorescence (AID 1148); settings: higher = more signal;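 further: score merges 667nm spot fluorescence with signal-to-noise for antibody binding to printed compounds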
# Torsin-1A (Homo sapiens) [17] = target: Torsin-1A (Homo sapiens) (UniProt O14656); experiment: torsin A binders from cell lysate, primary screen, small-molecule microarray, wild-type, 635/667 nm (AID 1149); settings: COS7 hTOR1A-WT lysate, 635 nm fluorescence, higher = more signal
# Torsin-1A (Homo sapiens) [18] = target: Torsin-1A (Homo sapiens) (UniProt O14656); experiment: small-molecule binders of mutant TOR1A in lysate, primary screen, cell lysate, small-molecule microarray, COS7 lysate, 635/667 nm fluorescence (AID 1150); settings: COS7 hTOR1A mutant lysate, 635 nm fluorescence, higher = more signal;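 further: score pools 667 nm emission and signal to noise measuring lysate protein binding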
# [19] = test system: Sonic hedgehog protein (Shh); experiment: small-molecule binders of Shh protein, primary screen, biochemical, small-molecule microarray, 635/667 nm fluorescence (AID 1151); settings: small-molecule microarray binding, 635 nm fluorescence; higher = more signal;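 further: Shh protein binding to compounds spotted on small-molecule microarray slides; score combines spot fluorescence intensity with signal-to-noise across triplicate slides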
# Chain of Follistatin (Homo sapiens) (P19883 whole entry, looked up): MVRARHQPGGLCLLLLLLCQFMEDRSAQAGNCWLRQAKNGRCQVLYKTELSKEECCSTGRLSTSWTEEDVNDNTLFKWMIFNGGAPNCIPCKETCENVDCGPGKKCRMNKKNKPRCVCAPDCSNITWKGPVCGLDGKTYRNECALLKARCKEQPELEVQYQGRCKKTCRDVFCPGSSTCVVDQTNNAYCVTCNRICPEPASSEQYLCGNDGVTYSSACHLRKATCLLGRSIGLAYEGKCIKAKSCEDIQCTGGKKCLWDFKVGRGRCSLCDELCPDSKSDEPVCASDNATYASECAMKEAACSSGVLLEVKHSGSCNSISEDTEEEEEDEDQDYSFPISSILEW
# Chain of Torsin-1A (Homo sapiens) (O14656 whole entry, looked up): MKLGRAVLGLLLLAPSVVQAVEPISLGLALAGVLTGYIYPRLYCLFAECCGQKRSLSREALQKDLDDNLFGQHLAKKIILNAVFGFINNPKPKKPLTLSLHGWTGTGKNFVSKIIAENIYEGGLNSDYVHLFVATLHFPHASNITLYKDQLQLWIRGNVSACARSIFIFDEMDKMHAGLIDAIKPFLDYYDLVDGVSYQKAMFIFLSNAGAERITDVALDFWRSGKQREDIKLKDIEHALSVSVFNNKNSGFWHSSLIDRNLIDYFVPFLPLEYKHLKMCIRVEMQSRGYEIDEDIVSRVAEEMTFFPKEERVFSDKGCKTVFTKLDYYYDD
# Chain of Streptavidin (Streptomyces avidinii) (P22629 whole entry, looked up): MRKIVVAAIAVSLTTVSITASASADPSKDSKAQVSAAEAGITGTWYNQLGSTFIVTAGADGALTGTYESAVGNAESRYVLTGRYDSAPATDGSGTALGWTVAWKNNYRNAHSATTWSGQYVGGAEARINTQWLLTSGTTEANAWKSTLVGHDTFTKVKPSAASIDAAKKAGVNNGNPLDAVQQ
# Chain of Luciferin 4-monooxygenase (Photinus pyralis) (P08659 whole entry, looked up): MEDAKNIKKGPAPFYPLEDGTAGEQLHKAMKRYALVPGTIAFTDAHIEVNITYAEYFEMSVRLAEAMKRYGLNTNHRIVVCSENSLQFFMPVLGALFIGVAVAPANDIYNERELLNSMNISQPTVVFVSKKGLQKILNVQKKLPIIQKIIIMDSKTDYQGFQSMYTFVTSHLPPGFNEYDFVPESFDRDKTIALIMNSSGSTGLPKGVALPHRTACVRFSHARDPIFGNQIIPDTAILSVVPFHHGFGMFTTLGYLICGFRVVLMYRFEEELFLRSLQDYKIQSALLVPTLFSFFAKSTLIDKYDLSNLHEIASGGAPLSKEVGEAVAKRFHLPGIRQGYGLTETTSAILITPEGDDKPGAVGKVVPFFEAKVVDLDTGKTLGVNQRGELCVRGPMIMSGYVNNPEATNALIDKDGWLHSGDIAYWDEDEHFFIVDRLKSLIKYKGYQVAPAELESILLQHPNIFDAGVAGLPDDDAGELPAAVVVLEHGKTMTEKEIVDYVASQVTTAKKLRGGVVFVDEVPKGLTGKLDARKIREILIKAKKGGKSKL
# Chain of Fibroblast growth factor 2 (Homo sapiens) (P09038 whole entry, looked up): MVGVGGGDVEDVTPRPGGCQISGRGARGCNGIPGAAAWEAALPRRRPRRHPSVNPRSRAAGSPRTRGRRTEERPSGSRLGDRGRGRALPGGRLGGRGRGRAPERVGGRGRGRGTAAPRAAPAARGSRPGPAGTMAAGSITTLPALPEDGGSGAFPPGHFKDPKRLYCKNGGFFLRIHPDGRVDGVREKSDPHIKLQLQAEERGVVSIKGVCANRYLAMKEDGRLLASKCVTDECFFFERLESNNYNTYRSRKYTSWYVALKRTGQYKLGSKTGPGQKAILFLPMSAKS
# Chain of Focal adhesion kinase 1 (Homo sapiens) (Q05397 whole entry, looked up): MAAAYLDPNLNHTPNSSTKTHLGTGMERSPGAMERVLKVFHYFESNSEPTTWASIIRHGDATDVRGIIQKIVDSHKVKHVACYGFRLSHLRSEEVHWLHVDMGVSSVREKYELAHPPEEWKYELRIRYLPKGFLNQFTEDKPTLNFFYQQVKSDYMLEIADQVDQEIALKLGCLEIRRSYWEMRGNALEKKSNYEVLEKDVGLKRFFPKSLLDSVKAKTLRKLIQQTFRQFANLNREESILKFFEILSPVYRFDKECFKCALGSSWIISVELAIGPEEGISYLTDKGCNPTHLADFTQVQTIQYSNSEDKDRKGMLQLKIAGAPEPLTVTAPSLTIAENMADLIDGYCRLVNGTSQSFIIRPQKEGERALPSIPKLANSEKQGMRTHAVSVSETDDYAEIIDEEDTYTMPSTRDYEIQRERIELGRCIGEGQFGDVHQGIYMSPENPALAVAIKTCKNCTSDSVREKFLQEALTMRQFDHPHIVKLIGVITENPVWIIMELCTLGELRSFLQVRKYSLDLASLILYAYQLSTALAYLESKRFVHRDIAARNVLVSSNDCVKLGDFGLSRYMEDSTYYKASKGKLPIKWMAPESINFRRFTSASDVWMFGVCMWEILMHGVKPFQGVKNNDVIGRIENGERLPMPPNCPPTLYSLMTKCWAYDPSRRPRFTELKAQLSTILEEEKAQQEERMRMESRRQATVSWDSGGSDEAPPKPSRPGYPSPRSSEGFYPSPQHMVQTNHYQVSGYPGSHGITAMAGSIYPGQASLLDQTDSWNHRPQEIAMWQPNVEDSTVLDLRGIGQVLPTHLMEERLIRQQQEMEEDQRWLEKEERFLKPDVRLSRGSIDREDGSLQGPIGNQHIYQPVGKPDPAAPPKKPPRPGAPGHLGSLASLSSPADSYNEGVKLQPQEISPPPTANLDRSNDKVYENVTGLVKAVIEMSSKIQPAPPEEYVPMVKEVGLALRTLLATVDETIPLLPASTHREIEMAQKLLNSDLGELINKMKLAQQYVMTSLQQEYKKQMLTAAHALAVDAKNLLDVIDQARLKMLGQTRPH
SMILES,composite z-score [1],composite z-score [2],composite z-score [3],composite z-score [4],composite z-score [5],composite z-score [6],z-score [7],composite z-score (Lefty1),composite z-score [8],z-score [9],composite z-score [10],z-score [11],z-score [12],z-score [13],z-score [14],composite z-score [15],composite z-score [16],composite z-score (Torsin-1A (Homo sapiens) [17]),composite z-score (Torsin-1A (Homo sapiens) [18]),composite z-score [19]
Cc1ccc(S[C@]2(C(=O)NCC(F)(F)F)CC(=O)N(Cc3ccccc3)[C@@H]2c2ccc(CO)cc2)cc1,-0.951,0.389,-0.0414,-1.16,-0.739,-0.683,-0.483,-0.758,-0.693,0.519 (inactive),-0.264,-4.85 (inactive),-0.485 (inactive),0.829 (inactive),0.906 (inactive),-1.23,0.0171,-0.2,-0.238,-0.243
COCCCNC(=O)[C@]1(Cc2ccccc2CN=[N+]=[N-])N=C(c2ccc(OCCCO)cc2)O[C@@H]1c1ccccc1,2.83,1.19,0.306,0.985,0.547,-0.0864,1.06,0.0167,0.643,0.505 (inactive),0.419,-4.93 (inactive),-0.436 (inactive),-0.0667 (inactive),-0.577 (inactive),0.723,-0.0736,0.214,0.311,-1.07
O=C1C2C=CC(C(O)c3cc(C(F)(F)F)cc(C(F)(F)F)c3)N(Nc3ccc([N+](=O)[O-])cc3)C2C(=O)N1c1ccccc1 (stereo not given),0.338,1.24,0.681,1.02,1.05,0.4,-0.953,0.953,0.599,0.833 (inactive),0.553,-4.58 (inactive),-0.0376 (inactive),1.63 (inactive),-0.303 (inactive),1.02,0.358,0.621,0.428,0.74
COCC(=C=CC[C@H](O)c1cccc(OCCO)c1)C[C@H](O)c1ccccn1,0.344,0.273,-0.296,0.521,1.37,0.89,1.07,1.37,0.613,-0.266 (inactive),0.467,-0.0843 (inactive),-0.368 (inactive),1.34 (inactive),-0.527 (inactive),-0.368,0.0497,-0.733,-0.526,1.59
COC(=O)[C@@]1(Cc2ccc(F)cc2)[C@H]2c3cc(C(=O)N4CCCC4)n(CCc4c[nH]c5ccc(OC)cc45)c3C[C@H]2CN1C(=O)c1ccccc1,2.4,1.22,2.48,0.845,0.685,0.6,-1.17,0.385,0.977,1.64 (inactive),1.51,-4.66 (inactive),-0.23 (inactive),0.0041 (inactive),-0.556 (inactive),1.53,1.62,0.844,0.736,0.0332
